The text below walks through data of ChEMBL document CHEMBL5724796, “Tm Shift (DSF) assay results for EUbOPEN Chemogenomics Library” (2024).

Holding throughout (conditions): Compound concentration 20.0 uM
For assay [1], the target named is Tyrosine-protein kinase ABL1 (Homo sapiens) (UniProt P00519).
For assay [2], the target named is Bromodomain-containing protein 4 (Homo sapiens) (UniProt O60885).
The target in assay [3] is Cyclin-dependent kinase 2 (Homo sapiens) (UniProt P24941).
Assay [4] deals with Casein kinase I isoform delta (Homo sapiens) (UniProt P48730).
Sequence of Casein kinase I isoform delta (Homo sapiens) (P48730 whole entry, looked up, canonical isoform): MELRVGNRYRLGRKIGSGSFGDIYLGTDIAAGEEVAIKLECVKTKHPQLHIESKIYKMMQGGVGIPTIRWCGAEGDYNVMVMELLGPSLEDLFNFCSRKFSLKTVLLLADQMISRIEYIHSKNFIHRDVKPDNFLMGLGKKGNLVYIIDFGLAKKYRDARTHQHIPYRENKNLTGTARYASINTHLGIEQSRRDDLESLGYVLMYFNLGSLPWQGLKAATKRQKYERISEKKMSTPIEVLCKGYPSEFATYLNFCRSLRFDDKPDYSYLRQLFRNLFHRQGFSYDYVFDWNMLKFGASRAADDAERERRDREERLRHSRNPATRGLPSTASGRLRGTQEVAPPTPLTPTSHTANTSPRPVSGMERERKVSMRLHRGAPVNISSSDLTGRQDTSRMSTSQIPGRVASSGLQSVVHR
In assay [5] the target is Glycogen synthase kinase-3 beta (Homo sapiens) (UniProt P49841).
Sequence of Glycogen synthase kinase-3 beta (Homo sapiens) (P49841 whole entry, looked up): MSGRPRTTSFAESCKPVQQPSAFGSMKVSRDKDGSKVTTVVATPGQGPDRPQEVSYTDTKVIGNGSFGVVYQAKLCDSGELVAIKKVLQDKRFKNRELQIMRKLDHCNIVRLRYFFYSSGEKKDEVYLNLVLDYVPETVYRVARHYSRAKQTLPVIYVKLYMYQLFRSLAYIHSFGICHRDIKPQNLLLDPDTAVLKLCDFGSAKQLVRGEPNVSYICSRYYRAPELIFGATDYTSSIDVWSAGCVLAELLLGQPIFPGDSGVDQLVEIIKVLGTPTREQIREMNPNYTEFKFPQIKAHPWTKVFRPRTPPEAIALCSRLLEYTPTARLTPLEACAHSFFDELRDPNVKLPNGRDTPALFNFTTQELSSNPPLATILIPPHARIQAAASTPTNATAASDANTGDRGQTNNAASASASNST
The target in assay [6] is Mitogen-activated protein kinase 1 (Homo sapiens) (UniProt P28482).
Sequence of Mitogen-activated protein kinase 1 (Homo sapiens) (P28482 whole entry): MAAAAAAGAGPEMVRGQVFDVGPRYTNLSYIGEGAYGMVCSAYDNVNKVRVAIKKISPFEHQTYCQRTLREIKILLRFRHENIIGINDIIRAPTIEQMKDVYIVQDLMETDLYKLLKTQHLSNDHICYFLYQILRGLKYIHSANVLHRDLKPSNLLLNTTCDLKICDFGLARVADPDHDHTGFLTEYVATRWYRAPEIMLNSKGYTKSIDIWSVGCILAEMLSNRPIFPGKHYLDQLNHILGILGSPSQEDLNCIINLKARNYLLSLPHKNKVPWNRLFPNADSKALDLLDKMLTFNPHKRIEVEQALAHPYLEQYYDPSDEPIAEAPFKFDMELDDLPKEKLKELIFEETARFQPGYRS
Assay [7] deals with T1, Aurora kinase A (Homo sapiens) (UniProt O14965).
T1 sequence (whole entry): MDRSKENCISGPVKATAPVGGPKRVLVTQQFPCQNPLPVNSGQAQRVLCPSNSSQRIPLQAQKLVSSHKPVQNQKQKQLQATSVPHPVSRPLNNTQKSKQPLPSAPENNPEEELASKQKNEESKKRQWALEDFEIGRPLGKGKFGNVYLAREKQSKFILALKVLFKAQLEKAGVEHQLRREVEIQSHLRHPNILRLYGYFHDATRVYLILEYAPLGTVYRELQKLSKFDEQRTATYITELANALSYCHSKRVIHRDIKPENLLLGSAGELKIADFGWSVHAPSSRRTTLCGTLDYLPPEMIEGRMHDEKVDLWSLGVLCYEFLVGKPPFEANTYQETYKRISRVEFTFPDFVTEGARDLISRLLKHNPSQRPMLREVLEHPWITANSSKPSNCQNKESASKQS

The target in assay [8] is T2, Transcription intermediary factor 1-alpha (Homo sapiens) (UniProt O15164).
T2 sequence (whole entry): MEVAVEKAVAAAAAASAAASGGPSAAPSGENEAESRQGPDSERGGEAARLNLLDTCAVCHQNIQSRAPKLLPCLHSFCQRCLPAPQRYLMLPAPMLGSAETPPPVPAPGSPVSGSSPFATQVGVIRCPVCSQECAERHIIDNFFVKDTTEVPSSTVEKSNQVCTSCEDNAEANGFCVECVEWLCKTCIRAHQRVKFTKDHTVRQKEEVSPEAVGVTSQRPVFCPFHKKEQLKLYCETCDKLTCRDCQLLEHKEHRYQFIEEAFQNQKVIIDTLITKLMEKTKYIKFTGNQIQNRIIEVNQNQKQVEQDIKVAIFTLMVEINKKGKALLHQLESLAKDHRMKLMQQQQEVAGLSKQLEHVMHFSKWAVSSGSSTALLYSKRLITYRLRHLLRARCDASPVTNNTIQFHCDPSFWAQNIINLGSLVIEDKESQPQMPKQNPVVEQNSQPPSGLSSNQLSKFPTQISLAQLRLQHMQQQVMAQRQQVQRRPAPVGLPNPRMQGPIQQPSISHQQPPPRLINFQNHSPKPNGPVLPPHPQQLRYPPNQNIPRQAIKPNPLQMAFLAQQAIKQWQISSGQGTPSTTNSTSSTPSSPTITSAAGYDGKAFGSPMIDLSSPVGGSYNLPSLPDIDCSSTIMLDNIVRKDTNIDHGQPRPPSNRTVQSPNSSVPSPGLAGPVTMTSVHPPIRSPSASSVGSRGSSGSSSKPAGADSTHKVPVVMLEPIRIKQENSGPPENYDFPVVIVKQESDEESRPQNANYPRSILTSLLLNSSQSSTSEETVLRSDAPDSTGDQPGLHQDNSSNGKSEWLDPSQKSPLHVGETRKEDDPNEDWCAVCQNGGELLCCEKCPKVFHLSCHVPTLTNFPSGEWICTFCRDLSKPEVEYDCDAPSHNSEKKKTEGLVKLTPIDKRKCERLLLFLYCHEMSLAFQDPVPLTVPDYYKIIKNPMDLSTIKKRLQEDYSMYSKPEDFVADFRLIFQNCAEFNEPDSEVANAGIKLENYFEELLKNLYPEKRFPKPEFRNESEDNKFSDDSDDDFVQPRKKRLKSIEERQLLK

SMILES strings stand for the structures.

Sequence of Tyrosine-protein kinase ABL1 (Homo sapiens) (P00519 whole entry): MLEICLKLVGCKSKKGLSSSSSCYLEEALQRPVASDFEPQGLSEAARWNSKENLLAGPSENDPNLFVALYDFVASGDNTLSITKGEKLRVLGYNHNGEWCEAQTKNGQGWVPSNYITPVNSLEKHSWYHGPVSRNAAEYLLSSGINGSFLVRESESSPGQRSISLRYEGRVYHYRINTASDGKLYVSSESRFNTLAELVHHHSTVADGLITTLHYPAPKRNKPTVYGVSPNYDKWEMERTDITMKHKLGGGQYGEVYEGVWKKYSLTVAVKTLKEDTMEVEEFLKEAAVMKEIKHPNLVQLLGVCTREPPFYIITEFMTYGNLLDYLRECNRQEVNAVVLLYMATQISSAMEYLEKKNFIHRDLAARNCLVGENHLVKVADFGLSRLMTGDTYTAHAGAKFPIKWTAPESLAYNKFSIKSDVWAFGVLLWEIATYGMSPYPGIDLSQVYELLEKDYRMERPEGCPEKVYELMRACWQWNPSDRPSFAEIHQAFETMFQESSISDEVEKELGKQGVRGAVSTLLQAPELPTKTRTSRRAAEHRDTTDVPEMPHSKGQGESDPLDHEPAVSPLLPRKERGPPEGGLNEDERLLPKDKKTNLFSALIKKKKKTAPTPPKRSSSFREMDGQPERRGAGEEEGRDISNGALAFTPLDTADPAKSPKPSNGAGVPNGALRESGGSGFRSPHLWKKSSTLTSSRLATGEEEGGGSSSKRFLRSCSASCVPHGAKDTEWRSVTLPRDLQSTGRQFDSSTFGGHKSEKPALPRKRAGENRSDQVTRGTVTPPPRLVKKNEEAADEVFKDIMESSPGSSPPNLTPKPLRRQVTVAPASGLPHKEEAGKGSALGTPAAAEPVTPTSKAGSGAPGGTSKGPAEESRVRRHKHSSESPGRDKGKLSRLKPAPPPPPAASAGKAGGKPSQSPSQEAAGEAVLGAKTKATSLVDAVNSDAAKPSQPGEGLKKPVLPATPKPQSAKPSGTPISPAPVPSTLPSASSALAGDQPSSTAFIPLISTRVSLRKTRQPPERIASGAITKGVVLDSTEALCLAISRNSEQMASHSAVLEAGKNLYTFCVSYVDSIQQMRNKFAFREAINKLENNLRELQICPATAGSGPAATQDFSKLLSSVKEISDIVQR

In the case of `Cn1cc(-c2ccncc2)c(-c2ccc(OCc3ccc4ccccc4n3)cc2)n1`, the thermal shift (ΔTm) is 0.66 °C in assay [1]; -0.49 °C in assay [2]; -0.35 °C in assay [3]; 1.79 °C in assay [4]; 0 °C in assay [5]; 0.13 °C in assay [6]. Moreover, the ΔTm in assay [7] was 2.06 °C; in assay [8] it was 0.65 °C.
For `Cc1ccc([N+](=O)[O-])cc1S(=O)(=O)N(C)C`, the ΔTm was 0.7 °C in assay [1]; -1.98 °C in assay [2]; 0.09 °C in assay [3]; -0.33 °C in assay [4]; -0.61 °C in assay [5]; 0.1 °C in assay [6]. Besides, the ΔTm in assay [7] was -2.12 °C; in assay [8], -0.39 °C.
Turning to `O=C(O)Cc1ccc(Cc2cc(-c3cccc(Cl)c3)nc(C(F)(F)F)c2)cc1`, the ΔTm in assay [1] is 0.68 °C; in assay [2] it was -4.37 °C; in assay [3] it was 1.64 °C; in assay [4], -0.18 °C; in assay [5] it was -1.53 °C; in assay [6], 0.39 °C. Further, the thermal shift (ΔTm) in assay [7] was -2.1 °C; in assay [8], -0.93 °C.
For the compound `CCc1oc2ccccc2c1C(=O)c1cc(Br)c(O)c(Br)c1`, the ΔTm is 0.11 °C in assay [1]; -6.7 °C in assay [2]; -2.31 °C in assay [3]; -9.78 °C in assay [4]; 0 °C in assay [5]; -2.33 °C in assay [6]. The results for the thermal shift (ΔTm) in assay [7] and in assay [8] were 0.35 °C and 0 °C, respectively.
Regarding `CCn1c(=O)c(C)cn(Cc2nnc(-c3ccc(F)c(O)c3F)s2)c1=O`, the ΔTm is 0.41 °C in assay [1]; -1.52 °C in assay [2]; -0.07 °C in assay [3]; 0.26 °C in assay [4]; 0 °C in assay [5]; -0.2 °C in assay [6]. The ΔTm in assay [7] is -0.34 °C; in assay [8], -0.63 °C.
Take `CCCCCCCC(=O)N[C@H](CN1CCCC1)[C@H](O)c1ccc2c(c1)OCCO2`: the shift in melting temperature (ΔTm) in assay [1] is 0.07 °C; in assay [2], -0.36 °C; in assay [3], -0.06 °C; in assay [4] it was -0.32 °C; in assay [5] it was -0.11 °C; in assay [6] it was 0.14 °C. Further, the ΔTm is -1.58 °C in assay [7] and -0.39 °C in assay [8].
On to `CCNC(=O)c1cc2c(-c3cc(C(C)(C)O)ccc3Oc3c(C)cc(F)cc3C)cn(C)c(=O)c2[nH]1`, for which the ΔTm in assay [1] was 0.23 °C; in assay [2] it was 11.1 °C; in assay [3], 0.42 °C; in assay [4], -0.31 °C; in assay [5] it was -0.33 °C; in assay [6] it was 1.43 °C. The shift in melting temperature (ΔTm) is -2.76 °C in assay [7] and 0.91 °C in assay [8].
Turning to `Nc1ccc(-c2cccs2)cc1NC(=O)c1ccc2nc(N3CCNCC3)ccc2c1`, the ΔTm was 3.35 °C in assay [1]; -2.49 °C in assay [2]; 1.41 °C in assay [3]; 0.14 °C in assay [4]; 0.38 °C in assay [5]; -0.25 °C in assay [6]. In addition, the figures for the shift in melting temperature (ΔTm) in assay [7] and in assay [8] were -0.39 °C and -0.74 °C, respectively.
`CCCCCCNC(=O)n1cc(F)c(=O)[nH]c1=O`: the ΔTm in assay [1] is 0.09 °C; in assay [2] it was -1.76 °C; in assay [3], -0.24 °C; in assay [4], -0.3 °C; in assay [5], -0.82 °C; in assay [6], 0.03 °C. Besides, the values for the shift in melting temperature (ΔTm) in assay [7] and in assay [8] were -1.98 °C and 0.05 °C, respectively.
Consider `CC1(C)Cn2nc(-c3ccc(F)cn3)c(-c3ccnc4[nH]ncc34)c2CO1`, for which the shift in melting temperature (ΔTm) in assay [1] was 2.43 °C; in assay [2], -1.54 °C; in assay [3] it was 0.09 °C; in assay [4], 9.16 °C; in assay [5], -1.21 °C; in assay [6], -0.48 °C. Further, the ΔTm in assay [7] is -0.55 °C; in assay [8], -1.54 °C.
`COc1cc2c(NC3CCN(CC4CCCCC4)CC3)nc(N3CCCN(C(C)C)CC3)nc2cc1OCCCN1CCCCC1`: the ΔTm in assay [1] is 0.33 °C; in assay [2] it was -0.97 °C; in assay [3], 0.51 °C; in assay [4], 0.17 °C; in assay [5], -0.33 °C; in assay [6], -0.16 °C. The ΔTm is -0.14 °C in assay [7] and -0.74 °C in assay [8].
Take `Cc1cc(C)cc(Oc2ccc(CNC(=O)[C@H](C)N)cc2C)c1`: the ΔTm in assay [1] is 1.83 °C; in assay [2], -1.81 °C; in assay [3] it was 0.25 °C; in assay [4], 0.15 °C; in assay [5], -1.22 °C; in assay [6], -0.21 °C. Moreover, the thermal shift (ΔTm) in assay [7] was -0.6 °C; in assay [8], -1.58 °C.
As to `COc1ccccc1C(=O)Nc1cc2c(cc1N1CCNC[C@H]1C)n(C)c(=O)n2C`, the thermal shift (ΔTm) in assay [1] stood at 0.51 °C; in assay [2], 1.74 °C; in assay [3] it was 0.17 °C; in assay [4], 0.91 °C; in assay [5], 0.41 °C; in assay [6], 0.25 °C. The figures for the thermal shift (ΔTm) in assay [7] and in assay [8] were -0.29 °C and 0.27 °C, respectively.
Turning to `CCc1c(C)nc(-c2ccc(Cl)s2)nc1Nc1ccc(CC(=O)O)cc1`, the ΔTm is 0.97 °C in assay [1]; -2.77 °C in assay [2]; 0.44 °C in assay [3]; -0.04 °C in assay [4]; 0 °C in assay [5]; 0.51 °C in assay [6]. In addition, the ΔTm in assay [7] is -0.9 °C; in assay [8], 1.46 °C.
For the compound `O=C(NO)c1ccc(CN(c2cnccn2)c2cnccn2)cc1`, the ΔTm in assay [1] was 0.4 °C; in assay [2], -1.6 °C; in assay [3], -0.02 °C; in assay [4], 0.05 °C; in assay [5], -1.38 °C; in assay [6], -0.44 °C. Also, the ΔTm in assay [7] is -0.32 °C; in assay [8], -1.38 °C.
With `CC(C)[C@@H]1NC(=O)[C@H](Cc2ccc(O)cc2)NC(=O)[C@@H](CC(=O)O)NC(=O)S[C@@H](C(=O)O)NC(=O)[C@H]([C@H](C)O)NC(=O)[C@H](Cc2ccc(O)cc2)NC(=O)[C@H](Cc2c[nH]c3ccccc23)NC(=O)[C@H](CCCNC(=N)N)NC(=O)[C@H](Cc2c[nH]c3ccccc23)NC(=O)[C@H](C)NC(=O)[C@H](CO)NC(=O)[C@H](CCCNC(=N)N)NC(=O)[C@H]([C@H](C)O)NC(=O)[C@H](CC(N)=O)NC(=O)[C@H](Cc2ccc(O)cc2)NC1=O`, the ΔTm in assay [1] is 0.39 °C; in assay [2], -2.6 °C; in assay [3], 0.11 °C; in assay [4], -0.3 °C; in assay [5], -0.36 °C; in assay [6], 0.08 °C. For the same compound, the ΔTm in assay [7] is -2.45 °C; in assay [8] it was -0.7 °C.
On to `N#Cc1ccc(-c2csc(NN=C3CCCC3)n2)cc1`, for which the shift in melting temperature (ΔTm) in assay [1] was 1.02 °C; in assay [2], -1.71 °C; in assay [3] it was -3.5 °C; in assay [4] it was 0.34 °C; in assay [5] it was -3.93 °C; in assay [6] it was -0.09 °C. The ΔTm was -0.22 °C in assay [7] and -1.63 °C in assay [8].
With `CC(=O)Nc1ccc(C(=O)Nc2ccc(F)cc2N)cc1`, the ΔTm in assay [1] is 2.43 °C; in assay [2], -2.84 °C; in assay [3] it was -0.66 °C; in assay [4], 0.17 °C; in assay [5], -3.79 °C; in assay [6], -0.66 °C. The thermal shift (ΔTm) is -2.46 °C in assay [7] and -0.15 °C in assay [8].
For `O=c1[nH][nH]c(=O)c2cc(OCc3ccccc3F)ccc12`, the ΔTm in assay [1] was 3.37 °C; in assay [2], -1.6 °C; in assay [3], 0.72 °C; in assay [4], -6.69 °C; in assay [5], 1.24 °C; in assay [6], -14.6 °C. Besides, the thermal shift (ΔTm) was -0.33 °C in assay [7] and 0 °C in assay [8].
On to `CN(Cc1ccccc1)c1ccc2cc(C(=O)O)c(=O)oc2c1`, for which the ΔTm in assay [1] was found to be 0.44 °C; in assay [2] it was 2.11 °C; in assay [3], 0.37 °C; in assay [4], 0.11 °C; in assay [5], 0 °C; in assay [6], 0.54 °C. In addition, the ΔTm was -1.09 °C in assay [7] and 0.17 °C in assay [8].
For the compound `O=C(NC[C@H](O)CN1CCc2ccccc2C1)c1cc(NC2COC2)ncn1`, the ΔTm is 0.58 °C in assay [1]; -1.3 °C in assay [2]; 0.75 °C in assay [3]; 0.5 °C in assay [4]; -0.25 °C in assay [5]; 0.04 °C in assay [6]. Besides, the ΔTm was -0.01 °C in assay [7] and -0.84 °C in assay [8].
On to `CCCC1O[C@@H]2C[C@H]3[C@@H]4CCC5=CC(=O)C=C[C@]5(C)[C@H]4[C@@H](O)C[C@]3(C)[C@]2(C(=O)CO)O1` (stereo partly specified), for which the ΔTm in assay [1] is 0.48 °C; in assay [2], -1.67 °C; in assay [3] it was 0.01 °C; in assay [4], -0.03 °C; in assay [5], -0.4 °C; in assay [6], -0.27 °C. Also, the results for the ΔTm in assay [7] and in assay [8] were -0.16 °C and -0.81 °C, respectively.
